Reference: PubChem BioAssay
Values without a mark were called inactive. For part of these data: Results with a measured potency or affinity are listed apart. Activity calls are given as the source filed them. Unless noted, the rule behind the calls is not given here.

Tests used:
[1] = antimalarial activity against Dd2 strain (AID 2302;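 active = growth inhibition above 50% at the single 2 µM test dose, taken to imply half-maximal potency below 2 µM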;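 note: 0% = DMSO untreated growth and 100% = chloroquine plus artemisinin killed control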); settings: P. falciparum Dd2 in RBCs, LDH growth readout, 72 h; at 2 µM; active compounds read high
[2] = HepG2 cytotoxicity, primary screen, cytotoxicity control for P. falciparum antimalarial project, cell-based, ATP luminescence (AID 2303;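 active = inhibition above 50%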;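 note: 0% = DMSO wells and 100% = digitonin-killed cells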); settings: HepG2 viability, 24-48 h, at 10 µM, active compounds read high
[3] = target: L-lactate dehydrogenase (Plasmodium falciparum (isolate CDC / Honduras)) (UniProt Q27743); experiment: PfLDH activity inhibition – cell lysate, 3D7 strain, counter-screen for P. falciparum growth inhibition project (AID 2304);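 note: 0% = vehicle and 100% = reference inhibitor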; settings: P. falciparum 3D7 crude extract, LDH APAD/NBT absorbance; at 2 µM; active compounds read high
[4] = inhibition of 3D7 malaria parasite growth – strain 3D7 (AID 2306);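 note: 0% = DMSO wells and 100% = chloroquine plus artemisinin control wells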; settings: P. falciparum 3D7 erythrocytic growth, LDH absorbance, 72 h; at 2 µM; active compounds read high
[5] = target: Calcium-dependent protein kinase 1 (Plasmodium falciparum (isolate 3D7)) (UniProt P62344); experiment: PfCDPK1 kinase inhibitors, biochemical, TCAMS library (AID 1159585; cut-off not given, nearly all actives have IC50 up to about 0.98 µM;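 note: inhibitors leave more ATP so luminescence rises with inhibition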); settings: recombinant PfCDPK1, Kinase-Glo ATP depletion luminescence
[6] = target: Plasmodium falciparum protein kinase 6 (PK6, PF3D7_1337100) (UniProt Q8IDW1); experiment: PfPK6 kinase inhibitors, biochemical, TCAMS library (AID 1159586); settings: recombinant PfPK6, Kinase-Glo ATP depletion luminescence
[7] = target: Protein kinase 7 (PK7), Plasmodium falciparum 3D7 (PF3D7_0213400) (UniProt Q7YTF7); experiment: inhibition of Plasmodium PK7 catalytic activity – biochemical, TCAMS antimalarial set, Kinase-Glo luminescence (AID 1159587); settings: recombinant PfPK7, Kinase-Glo ATP depletion luminescence
[8] = target: Calcium-dependent protein kinase 4 (Plasmodium falciparum (isolate 3D7)) (UniProt Q8IBS5); experiment: PfCDPK4 kinase inhibitors, biochemical, TCAMS library (AID 1159588; cut-off not given, nearly all actives have IC50 up to about 0.91 µM); settings: recombinant PfCDPK4, Kinase-Glo ATP depletion luminescence
Sequence of Calcium-dependent protein kinase 4 (Plasmodium falciparum (isolate 3D7)) (Q8IBS5 whole entry, looked up): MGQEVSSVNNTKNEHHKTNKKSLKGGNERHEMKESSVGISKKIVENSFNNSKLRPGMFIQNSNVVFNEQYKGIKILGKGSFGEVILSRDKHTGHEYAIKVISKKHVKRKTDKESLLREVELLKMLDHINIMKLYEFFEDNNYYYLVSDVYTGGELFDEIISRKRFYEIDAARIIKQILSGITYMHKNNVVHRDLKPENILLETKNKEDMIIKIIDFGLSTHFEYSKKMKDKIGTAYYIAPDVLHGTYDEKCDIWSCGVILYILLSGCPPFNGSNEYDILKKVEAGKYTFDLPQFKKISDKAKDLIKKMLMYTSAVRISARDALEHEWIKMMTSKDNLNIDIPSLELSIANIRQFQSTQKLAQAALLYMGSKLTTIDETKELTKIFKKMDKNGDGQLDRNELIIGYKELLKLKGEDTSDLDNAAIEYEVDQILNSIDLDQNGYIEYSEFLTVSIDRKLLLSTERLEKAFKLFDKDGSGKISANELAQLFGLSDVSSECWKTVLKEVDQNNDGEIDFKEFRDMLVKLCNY

Sequence of L-lactate dehydrogenase (Plasmodium falciparum (isolate CDC / Honduras)) (Q27743 whole entry, looked up): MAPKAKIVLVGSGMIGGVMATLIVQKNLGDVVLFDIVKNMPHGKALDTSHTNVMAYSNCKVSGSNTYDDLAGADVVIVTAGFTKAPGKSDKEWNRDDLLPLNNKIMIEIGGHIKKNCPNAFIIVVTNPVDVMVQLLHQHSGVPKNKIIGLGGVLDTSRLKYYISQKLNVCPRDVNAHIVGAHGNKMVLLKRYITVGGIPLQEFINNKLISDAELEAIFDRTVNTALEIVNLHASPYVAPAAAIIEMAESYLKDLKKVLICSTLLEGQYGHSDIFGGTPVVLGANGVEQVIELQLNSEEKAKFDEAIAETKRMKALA
Sequence of Calcium-dependent protein kinase 1 (Plasmodium falciparum (isolate 3D7)) (P62344 whole entry, looked up): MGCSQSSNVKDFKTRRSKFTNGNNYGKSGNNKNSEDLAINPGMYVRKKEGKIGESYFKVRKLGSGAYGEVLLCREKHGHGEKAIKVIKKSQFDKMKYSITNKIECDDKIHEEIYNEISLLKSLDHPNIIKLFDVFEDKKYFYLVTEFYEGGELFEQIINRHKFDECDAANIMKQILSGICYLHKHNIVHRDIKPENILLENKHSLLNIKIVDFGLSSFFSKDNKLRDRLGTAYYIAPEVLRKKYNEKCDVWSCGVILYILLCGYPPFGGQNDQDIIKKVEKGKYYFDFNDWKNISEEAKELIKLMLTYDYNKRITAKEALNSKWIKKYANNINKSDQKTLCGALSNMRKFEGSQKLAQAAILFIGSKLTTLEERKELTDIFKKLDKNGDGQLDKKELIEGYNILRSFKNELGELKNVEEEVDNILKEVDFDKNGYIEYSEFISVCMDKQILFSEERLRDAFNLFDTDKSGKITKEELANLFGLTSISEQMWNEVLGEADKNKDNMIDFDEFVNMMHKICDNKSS
Sequence of Plasmodium falciparum protein kinase 6 (PK6, PF3D7_1337100) (Q8IDW1 1-305): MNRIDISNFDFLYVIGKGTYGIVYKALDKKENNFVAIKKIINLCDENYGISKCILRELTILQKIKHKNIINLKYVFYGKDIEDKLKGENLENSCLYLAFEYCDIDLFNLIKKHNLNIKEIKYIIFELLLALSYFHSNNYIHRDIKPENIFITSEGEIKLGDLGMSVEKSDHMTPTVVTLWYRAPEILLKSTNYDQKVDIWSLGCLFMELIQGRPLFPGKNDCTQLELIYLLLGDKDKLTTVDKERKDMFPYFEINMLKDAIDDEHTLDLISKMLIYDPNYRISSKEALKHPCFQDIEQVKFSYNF
Sequence of Protein kinase 7 (PK7), Plasmodium falciparum 3D7 (PF3D7_0213400) (Q7YTF7 1-343): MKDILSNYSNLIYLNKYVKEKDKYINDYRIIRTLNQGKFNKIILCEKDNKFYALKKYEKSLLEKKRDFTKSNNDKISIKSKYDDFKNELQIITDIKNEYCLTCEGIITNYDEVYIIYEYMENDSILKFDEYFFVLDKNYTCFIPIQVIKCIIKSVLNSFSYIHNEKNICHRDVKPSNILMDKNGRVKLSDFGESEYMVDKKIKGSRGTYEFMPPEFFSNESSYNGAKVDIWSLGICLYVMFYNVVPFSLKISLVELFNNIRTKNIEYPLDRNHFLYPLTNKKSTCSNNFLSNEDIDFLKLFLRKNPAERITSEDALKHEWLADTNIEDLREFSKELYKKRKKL

SMILES | growth inhibition [1] | inhibition [2] | inhibition [3] [%] | growth inhibition [4] | outcome [5] | outcome [6] | outcome [7] | outcome [8]
O=C(Nc1ccc(Cl)c(C(F)(F)F)c1)c1ccc(C(=O)Nc2ccc(Cl)c(C(F)(F)F)c2)cc1 | 27% | 9% | -2 | 88% (active) | inactive | inactive | inactive | inactive
O=C(Nc1ccc(-c2cccc(-c3nc4ccc(F)cc4[nH]3)c2)cc1)Nc1ccsc1 | 51% (active) | 34% | 5 | 101% (active) | inactive | inactive | inactive | inactive
COc1ccc(CNCCc2cccs2)cc1-c1ccc(S(=O)(=O)NCCN2CCCC2)cc1 | 30% | 30% | 4 | 99% (active) | inactive | inactive | inactive | inactive
c1ccc2cc(CNCCCN3CCN(CCCNCc4ccc5ccccc5c4)CC3)ccc2c1 | 65% (active) | 60% (active) | 2 | 100% (active) | inactive | inactive | inactive | inactive
CCCCN(Cc1cccc(C(F)(F)F)c1Cl)c1ccc(C(O)(C(F)(F)F)C(F)(F)F)cc1 | 55% (active) | 10% | -3 | 91% (active) | inactive | inactive | inactive | inactive
C=CC(=O)Nc1ccc(Cl)cc1C(O)c1ccccc1 (configuration not stated) | 5% | -5% | 0 | 100% (active) | inactive | inactive | inactive | inactive
O=C(Nc1cccc(-c2nn3ccccc3c2-c2ccnc(Nc3ccccc3)n2)c1)c1cc(F)ccc1F | 75% (active) | 8% | 0 | 98% (active) | inactive | inactive | inactive | inactive
CC(NC(=O)c1ccc(O)c(-c2ccc(Cl)c(Cl)c2)c1)C(=O)NCCN1CCOCC1 (configuration not stated) | 7% | 2% | -3 | 87% (active) | inactive | inactive | inactive | inactive
O=C(Nc1cccc(OCc2ccccc2)c1)c1ccc(CN2CCC(Cc3ccccc3)CC2)cc1 | 27% | 41% | 3 | 100% (active) | inactive | inactive | inactive | inactive
COc1ccc(CN(C)CCCCc2ccc(NC(=O)COc3cccc4sc5ccccc5c(=O)c34)cc2)cc1OC | 84% (active) | 26% | -1 | 100% (active) | inactive | inactive | inactive | inactive
Cc1c(S(=O)(=O)Nc2cccc(CCN3CCCCC3CCN3CCCC3)c2)sc2ccc(Cl)cc12 (configuration not stated) | 10% | 22% | 0 | 93% (active) | inactive | inactive | inactive | inactive
O=C(Nc1cccc(CN2CCCN(Cc3cccc(Cl)c3)CC2)c1)c1ccc(Cl)c(Cl)c1 | 17% | 18% | -1 | 89% (active) | inactive | inactive | inactive | inactive
CCCCC(NCC)c1ccc(OCCOc2ccc(C(CCCC)NCC)cc2)cc1 (configuration not stated) | 99% (active) | 100% (active) | 3 | 101% (active) | inactive | inactive | inactive | inactive
CC(C)(C)CC(C)(C)c1ccc(O)c(C(=O)Nc2ccc([N+](=O)[O-])cc2)c1 | 99% (active) | 80% (active) | 5 | 97% (active) | inactive | inactive | inactive | inactive
O=C(NCCN1CCC(c2ncc(-c3ccccc3)o2)CC1)c1ccc(NC(=O)c2ccc(Cl)cc2)cc1 | 80% (active) | 32% | -7 | 101% (active) | inactive | inactive | inactive | inactive
COc1cc2nc(N3CCC(CNC(=O)c4ccc(-c5ccc(-c6noc(C)n6)cc5C)cc4)CC3)nc(N)c2cc1OC | 99% (active) | 99% (active) | -4 | 100% (active) | inactive | inactive | inactive | inactive
CCCN(CCC)C(=O)c1cc(C(=O)N[C@@H](Cc2ccccc2)[C@H](O)CNCc2cccc(OC)c2)cc(N2CCCCS2(=O)=O)c1 | 99% (active) | -1% | 4 | 97% (active) | inactive | inactive | inactive | inactive
NC(=O)C1CCN(Cc2cccc(-c3ccc(-c4nc5ccc(C(F)(F)F)cc5[nH]4)cc3)c2)CC1 | 94% (active) | 7% | 8 | 100% (active) | inactive | inactive | inactive | inactive
Cn1cc(C(=O)Nc2cccc(-c3cccc(-c4nc5ccc(F)cc5[nH]4)c3)c2)n(C)c1=O | 50% (active) | 15% | -1 | 98% (active) | inactive | inactive | inactive | inactive
CCc1cn(CCOC)c2ccc(C(=O)N[C@@H](Cc3ccccc3)[C@H](O)CNC(C)(C)CCCC(C)C)cc12 | 98% (active) | 35% | 1 | 98% (active) | inactive | inactive | inactive | inactive

SMILES | growth inhibition [1] | inhibition [2] | inhibition [3] [%] | growth inhibition [4] | outcome [5] | outcome [6] | outcome [7] | outcome [8]
CN(C)c1ccc(-c2csc(C(=O)NCC3CCN(CCC(C)(C)C)C3)c2)cc1 (configuration not stated) | 16% | 29% | 4 | 87% (active) | inactive | inactive | inactive | inactive
CCN(CCCN1CCCCC1)c1cc(C)nc(Nc2ccc(C)c(Br)c2)n1 | 98% (active) | 42% | -8 | 102% (active) | inactive | inactive | inactive | inactive
Cc1cccc2[nH]c(-c3cccc(-c4cccc(CNCCN5CCNCC5)c4)c3)nc12 | 0% | 11% | 1 | 90% (active) | inactive | inactive | inactive | inactive
COc1ccccc1-c1ccc2nnc(SCC(=O)Nc3ccc4c(c3)OCCO4)n2n1 | 5% | 9% | -7 | 99% (active) | inactive | inactive | inactive | inactive
CCOCCCn1c(=N)c(C(=O)NCc2ccc(OC)cc2)cc2c(=O)n3cccc(C)c3nc21 | 46% | 24% | 2 | 99% (active) | inactive | inactive | inactive | inactive
O=C(Nc1ccc(Cl)c(Cl)c1)N1CCC(NCc2cccc([N+](=O)[O-])c2)CC1 | 12% | 8% | 2 | 97% (active) | inactive | inactive | inactive | inactive
CCOC(=O)c1ccc(NC(=O)Nc2ccc(-c3cccc(-c4nc5ccccc5[nH]4)c3)cc2)cc1 | 99% (active) | 94% (active) | -4 | 101% (active) | inactive | inactive | inactive | inactive
COc1cc(NC(=O)/C=C/c2ccc(-c3ccccc3)cc2)ccc1OCCN(C(C)C)C(C)C | 62% (active) | 58% (active) | -5 | 94% (active) | inactive | inactive | inactive | inactive
Cn1cncc1C(=O)Nc1cccc(-c2cccc(-c3nc4ccc(C(F)(F)F)cc4[nH]3)c2)c1 | 99% (active) | 38% | 0 | 103% (active) | inactive | inactive | inactive | inactive
CC1(C)N=C(N)NC(NOCCCCCCONC2=NC(C)(C)N=C(N)N2)=N1 | 98% (active) | 34% | -4 | 95% (active) | inactive | inactive | inactive | inactive
CN(C)CCN(C)Cc1ccc(-c2cccc(-c3nc4ccccc4[nH]3)c2)cc1 | 78% (active) | 46% | -1 | 101% (active) | inactive | inactive | inactive | inactive
CC(C)C[C@@H](/C=N/N1CCOC1=O)NC(=O)[C@H](CC(C)C)NC(=O)c1ccc(F)cc1 | 72% (active) | 1% | -4 | 85% (active) | inactive | inactive | inactive | inactive
COc1ccc(NC(=O)Nc2cc(C)nc3ccccc23)cc1Cl | 49% | 4% | -2 | 104% (active) | inactive | inactive | inactive | inactive
Cc1cc(C(F)(F)F)n2nc(C3CCN(Cc4cc(C)c(O)c(C)c4)C3)cc2n1 (configuration not stated) | 99% (active) | 34% | 0 | 98% (active) | inactive | inactive | inactive | inactive
CCNc1cc(C(=O)N[C@@H](Cc2ccccc2)[C@H](O)CNC(CC)c2cccc(Cl)c2)cc(N2CCCC2=O)c1 (some centres not stated) | 99% (active) | 12% | -1 | 97% (active) | inactive | inactive | inactive | inactive
O=C(C=Cc1ccc(Cl)c(Cl)c1)NCCCCCN1CCC(CCNC(=O)c2sc3ccccc3c2Cl)CC1 | 6% | 27% | -5 | 88% (active) | inactive | inactive | inactive | inactive
Cc1cccc2[nH]c(-c3cccc(-c4cccc(CNCc5ccccc5)c4)c3)nc12 | 56% (active) | 3% | -1 | 101% (active) | inactive | inactive | inactive | inactive
CC(C)(C)c1ccc(NC(=O)c2ccc(CN3CCCN(Cc4ccc(F)cc4)CC3)cc2)cc1 | 7% | 55% (active) | -1 | 87% (active) | inactive | inactive | inactive | inactive
Cn1ccnc1CNC(=O)c1ccc(-c2cccc(-c3nc4ccc(F)cc4[nH]3)c2)cc1 | 8% | 8% | 7 | 96% (active) | inactive | inactive | inactive | inactive
